Assay outcomes from PubChem BioAssay.
Only a sample is shown.
aSyn 5UTR act: Activators via SNCA 5'UTR binding, MLPCN. alpha-synuclein 5'UTR reporter, activators screen. activity score, % (tested at 7.5 µM), hits read low. 300,000 tested, 7.1% active; in the data active = activity score below about -60%
The depositor's hits bear a star.

For C/C(=N/Nc1ccc([N+](=O)[O-])cc1)c1c[nH]c2ccccc12 the results were aSyn 5UTR act -171*.
CC(C)c1ccc(NCCC(=O)c2cccs2)cc1 was read as aSyn 5UTR act -217*.
CCCNC(=O)c1cc(Cl)c(NC(=O)C2=CSCCO2)cc1OC was read as aSyn 5UTR act -136*.
`Cc1ccc(C(=O)Nc2ccc(F)cc2)o1` gave aSyn 5UTR act -73*.
For Cc1ccc(CNC(=O)Nc2ccccc2)cc1 the results were aSyn 5UTR act -187*.
Screening Nc1cc(N)nc(SCC(=O)N2CCc3ccccc32)n1 returned aSyn 5UTR act -87*.
`COc1cccc(C(=O)O/N=C(\N)c2ccncc2)c1OC` gave aSyn 5UTR act -84*.
`CC(C)(C)OC(=O)N/N=C\c1ccc(OC(=O)c2ccco2)cc1` gave aSyn 5UTR act -84*.
`Cc1ccccc1N(CC(=O)NC1CCCC1)C(=O)c1csnn1` gave aSyn 5UTR act -146*.
`COC(=O)c1ccccc1NC(=O)c1ccc2c(c1)CC(C)O2` (stereo unspecified) gave aSyn 5UTR act -65*.
Screening C=CCn1c(=O)/c(=C2/Sc3cc(OC)ccc3N2C)s/c1=C1\C(=O)N(CC)C(=S)N1C returned aSyn 5UTR act -98*.
`CCN1CC(O)=C(c2nc3ccccc3s2)C1=N` gave aSyn 5UTR act -70*.
CCC(=O)Nc1ccccc1C(=O)C(=O)Nc1ccccc1 was read as aSyn 5UTR act -70*.
COc1ccccc1CNC(=O)[C@@H]1CCCN1S(=O)(=O)c1ccc(C)cc1 was read as aSyn 5UTR act -113*.
COc1ccc(CNc2cc(C)ccn2)cc1 was read as aSyn 5UTR act -104*.
For CC(=O)c1cnc(Nc2cccc(C)c2)s1 the results were aSyn 5UTR act -137*.
Cc1ccc(CC2CC(=O)N(Cc3ccco3)C2=O)cc1 (stereo unspecified) was read as aSyn 5UTR act -129*.
Screening Clc1ccc(-c2nnc(CCc3ccccc3)o2)c(Cl)c1 returned aSyn 5UTR act -155*.
`O=C(Nc1ccc(C(=O)N2CCOCC2)cc1)Nc1cccc(Cl)c1` gave aSyn 5UTR act -139*.
`Cc1ccc(/C=C/C(=O)NCc2cccs2)cc1` gave aSyn 5UTR act -68*.
Screening COc1ccc(-c2nc3cc([N+](=O)[O-])ccc3o2)cc1 returned aSyn 5UTR act -231*.
Screening COc1cccc(C(=O)/C=C/Nc2cc(C)ccc2O)c1 returned aSyn 5UTR act -261*.
For CCC(=O)Nc1ccc(C(=O)Nc2cccc(C)n2)cc1 the results were aSyn 5UTR act -169*.
`O=C(N/N=C/c1ccc2c(c1)OCO2)c1ccc(Br)o1` gave aSyn 5UTR act -250*.
Screening CCCc1nnc(NC(=O)c2cccc(OC)c2)s1 returned aSyn 5UTR act -91*.
For CCc1nc(-c2ccc(-c3ccc(OC)cc3)nc2OC)no1 the results were aSyn 5UTR act -132*.
Screening Cc1ccc2nc(-c3ccc(NS(=O)(=O)c4ccc(F)c(F)c4)cc3)sc2c1 returned aSyn 5UTR act -124*.
`CCCCNC(=O)CCC(=O)Nc1ccc2nc(N3CCOCC3)cc(C)c2c1` gave aSyn 5UTR act -87*.
Screening N/C(=N\OC(=O)c1ccc2c(c1)OCO2)c1cccnc1 returned aSyn 5UTR act -139*.
Cc1cc(C(=O)Nc2ccc([N+](=O)[O-])cn2)cs1 was read as aSyn 5UTR act -137*.
For Cc1cc(/C=C2/NC(=O)N(c3ccccc3)C2=O)c(C)n1C(C)C the results were aSyn 5UTR act -64*.
For Cc1ccc(NC(=O)Cn2nnc3ccccc32)cc1 the results were aSyn 5UTR act -176*.
For Cc1ccc(CNc2ccc3c(c2)OCO3)c(C)c1 the results were aSyn 5UTR act -98*.
For Cc1ccc(NC2CC(=O)N(Cc3ccccc3)C2=O)cc1 (stereo unspecified) the results were aSyn 5UTR act -66*.
`COc1ccc(OCc2cc(C(=O)N(C)Cc3cnccn3)no2)c(Cl)c1` gave aSyn 5UTR act -71*.
O=C(c1nn2c(C(F)(F)F)cc(-c3ccco3)nc2c1Br)N1CCCc2ccccc21 was read as aSyn 5UTR act 93.
For Cc1nnc(NC(=O)Nc2cccc(Cl)c2)s1 the results were aSyn 5UTR act -122*.
`Cc1ccc(NC(=O)COc2ccccc2C(=O)Nc2ccccc2)cc1Cl` gave aSyn 5UTR act -82*.
`CC(=O)Nc1ccccc1OCC(=O)c1cc(C)n(Cc2cccs2)c1C` gave aSyn 5UTR act -150*.
For CCOC(=O)N1CCN(C(=O)CCNS(=O)(=O)c2ccc3c(c2)c(=O)n(C)c(=O)n3C)CC1 the results were aSyn 5UTR act -153*.
Screening COC(=O)/C(C#N)=C/c1c(N2CCN(c3ccccc3)CC2)nc2ccccn2c1=O returned aSyn 5UTR act -65*.
Screening COc1cccc2cc(C(=O)NCc3ccco3)c(=Nc3ccc(C(=O)O)cc3)oc12 returned aSyn 5UTR act -90*.
Screening O=C(Nc1ccccc1Br)c1cc(=O)c2ccccc2o1 returned aSyn 5UTR act -184*.
Screening O=c1oc(/C=C/c2ccccc2)nc2sc3c(c12)CCC3 returned aSyn 5UTR act -212*.
O=c1c2sc(-c3ccccc3)cc2nc2n1CCC2 was read as aSyn 5UTR act 82.
O=c1oc2ccccc2cc1-c1cn2ccccc2n1 was read as aSyn 5UTR act 98.
Screening Cc1ccsc1/C=N/NC(=O)c1cc(-c2ccncc2)nc2ccccc12 returned aSyn 5UTR act 67.
Screening C=C[C@@]1(C)CC(=O)[C@]2(O)[C@@]3(C)[C@@H](O)CCC(C)(C)[C@@H]3[C@H](O)[C@H](OC(C)=O)[C@@]2(C)O1 returned aSyn 5UTR act 72.
COc1ccc(CC(=O)O/N=C(\N)c2ccc(OC)cc2)cc1 was read as aSyn 5UTR act -86*.
N#Cc1ccc(-c2ccc(Cl)cc2)nc1SCC(=O)c1cccc(Cl)c1 was read as aSyn 5UTR act -81*.
`O=C(Nc1ccc2ccccc2n1)Nc1cccs1` gave aSyn 5UTR act -62*.
For Cc1cc(C)c2c(c1)/C(=N\N=c1\sc3ccccc3n1C)C(=O)N2 the results were aSyn 5UTR act -107*.
`O=C(Cc1cccs1)Nc1nc2c(s1)CCCC2` gave aSyn 5UTR act -97*.
CCCC1c2ccc(C)n2CCN1C(=O)Nc1ccccc1Cl (stereo unspecified) was read as aSyn 5UTR act -120*.
For O=[N+]([O-])c1ccc(O)c(C2=NNC(c3ccccc3F)C2)c1 (stereo unspecified) the results were aSyn 5UTR act -122*.
Screening CSC1=NC(C(Cl)(Cl)Cl)N=C(c2ccc(C)cc2)N1 (stereo unspecified) returned aSyn 5UTR act 118.
For CCOC(=O)C1(Cc2cccc(OC)c2)CCCN(C(=O)c2cc(C)oc2C)C1 (stereo unspecified) the results were aSyn 5UTR act -71*.
`O=c1c(C=NCCCO)c(-c2ccccc2)[nH]n1-c1nc2ccccc2s1` gave aSyn 5UTR act 60.
Screening COc1cccc(NC(=O)Nc2cc(C)on2)c1 returned aSyn 5UTR act -93*.
Screening Cc1cc(Br)ccc1OCC(=O)NC1CCCC1 returned aSyn 5UTR act -66*.
For CCOc1ccc(NC(=O)c2ccc(OC)cc2)cc1 the results were aSyn 5UTR act -114*.
`CCOC(=O)c1cn(-c2c(Cl)cccc2Cl)c2cc(Cl)c([N+](=O)[O-])cc2c1=O` gave aSyn 5UTR act -90*.
Screening O=C(Nc1ccc(-c2ccc(N3CCCCC3)nn2)cc1)c1ccco1 returned aSyn 5UTR act -131*.
O=C1N=c2ccccc2=C1c1sc(Nc2cccc(O)c2)nc1O was read as aSyn 5UTR act -90*.
For Cc1sc(NC(=O)c2ccc(=O)n(C)n2)nc1-c1ccccc1 the results were aSyn 5UTR act -95*.
